# Results reported in PubChem BioAssay (NCATS).
# Results filed as inconclusive are left out. Where a call stands in place of a potency, no number is given. Active and inactive are the calls of the source. Calls come from the whole dose curve.
# Test: Cytotoxicity counterscreen for inhibitors of SARS-CoV-2 cell entry (AID 1645845); note: nearly all actives have a fitted effect of over 50% in size
# Conditions: cell viability (SARS-CoV-2 entry assay cells); series mostly up to 57.1 µM
# Method in brief: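 HEK293-ACE2 cells (Expi293F stably expressing human ACE2) seeded overnight, then compound for 1 h plus 48 h at 37C. Viability as ATP content by luminescence; normalized to wells with cells and media-only wells.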
SMILES,Potency,outcome
CCCc1ccc(OCC(=O)N2CCN(C(=O)COc3ccc(CCC)cc3OC)CC2)c(OC)c1,inactive,–
CCCCCC[C@@H](CCC)C(=O)O,inactive,–
NCC[C@H](O)C(=O)N[C@@H]1C[C@H](N)[C@@H](O[C@H]2O[C@H](CN)[C@@H](O)[C@H](O)[C@@H]2O)[C@H](O)[C@@H]1O[C@H]1O[C@H](CO)[C@@H](O)[C@H](N)[C@@H]1O,–,inactive [at 0.702 µM]
CCOc1cc(OCC)c(C(=O)CCC(=O)O)cc1OCC,inactive,–
OC[C@H]1O[C@H](O[C@]2(CCl)O[C@H](CCl)[C@@H](O)[C@@H]2O)[C@H](O)[C@@H](O)[C@H]1Cl,inactive,–
CN1[C@@H]2CC[C@H]1CC(OC(c1ccccc1)c1ccccc1)C2 (stereo partly specified),inactive,–
CC(C)COC(=O)c1ccc(N)cc1,inactive,–
COc1cc(NS(=O)(=O)c2ccc(N)cc2)nc(C)n1,inactive,–
O=C(O)c1cc(=O)c2c(OCC(O)COc3cccc4oc(C(=O)O)cc(=O)c34)cccc2o1,inactive,–
Cc1cc(O)c2c(O)c3c(O)cccc3cc2c1,inactive,–
C[C@]12CCC(=O)C=C1CC[C@H]1[C@@H]3CC[C@](O)(C(=O)CO)[C@@]3(C)C[C@H](O)[C@@]12F,inactive,–
NC(=O)c1ccc([N+](=O)[O-])cc1Cl,inactive,–
Cc1cc(O)cc(C)c1Cl,inactive,–
Cc1cnc(NC(=O)C2=C(O)c3ccccc3S(=O)(=O)N2C)s1,inactive,–
COc1cc(C)c(Cc2cnc(N)nc2N)cc1OC,inactive,–
Cc1nnc(SCC2=C(C(=O)O)N3C(=O)[C@@H](NC(=O)Cn4cnnn4)[C@H]3SC2)s1,inactive,–
